According to PubChem BioAssay:
Calls of active or inactive are those of the source. No rule for the calls is given here.

Experiments:
[1] = tested on: Botulinum neurotoxin type F light chain protease (Clostridium botulinum); assay: Clostridium botulinum type F light chain protease inhibitors, microsphere substrate cleavage, validation (AID 588459); details: multiplex microsphere protease substrate cleavage assay, flow cytometry; at 10 µM; active compounds read high
[2] = biological target: Botulinum neurotoxin type A (Clostridium botulinum) (UniProt P0DPI0); assay: BoNT/A light chain protease inhibitors, biochemical, multiplex microsphere flow cytometry, validation set (AID 588460); details: at 10 µM, active compounds read high
[3] = biological target: Lethal factor (Bacillus anthracis) (UniProt P15917); assay: Bacillus anthracis lethal factor inhibition, microsphere flow cytometry protease assay, validation at 10 µM (AID 588461); details: multiplex microsphere protease cleavage assay, active compounds read high

Measured: inhibition

Chain of Lethal factor (Bacillus anthracis) (P15917 whole entry, looked up): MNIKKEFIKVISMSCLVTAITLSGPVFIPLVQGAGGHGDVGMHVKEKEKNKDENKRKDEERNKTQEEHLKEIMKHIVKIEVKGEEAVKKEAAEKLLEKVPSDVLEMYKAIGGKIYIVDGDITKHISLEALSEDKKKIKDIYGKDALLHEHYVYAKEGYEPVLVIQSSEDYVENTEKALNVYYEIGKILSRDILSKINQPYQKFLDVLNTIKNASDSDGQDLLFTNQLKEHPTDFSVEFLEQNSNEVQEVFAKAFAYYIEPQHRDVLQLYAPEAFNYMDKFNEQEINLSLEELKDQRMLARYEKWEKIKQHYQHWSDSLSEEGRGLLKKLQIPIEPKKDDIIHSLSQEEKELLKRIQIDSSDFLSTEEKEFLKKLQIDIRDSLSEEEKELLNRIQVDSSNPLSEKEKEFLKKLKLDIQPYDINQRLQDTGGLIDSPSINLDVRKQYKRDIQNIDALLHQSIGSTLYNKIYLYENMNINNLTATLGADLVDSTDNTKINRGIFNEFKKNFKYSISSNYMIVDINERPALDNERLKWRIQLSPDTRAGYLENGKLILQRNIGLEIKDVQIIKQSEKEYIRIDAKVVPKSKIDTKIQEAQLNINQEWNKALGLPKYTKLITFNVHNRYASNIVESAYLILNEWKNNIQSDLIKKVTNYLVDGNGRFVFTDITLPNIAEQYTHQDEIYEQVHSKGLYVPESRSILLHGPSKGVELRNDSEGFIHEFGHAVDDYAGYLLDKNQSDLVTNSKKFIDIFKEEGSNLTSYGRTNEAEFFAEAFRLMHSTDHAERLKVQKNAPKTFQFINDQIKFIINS
Chain of Botulinum neurotoxin type A (Clostridium botulinum) (P0DPI0 whole entry, looked up): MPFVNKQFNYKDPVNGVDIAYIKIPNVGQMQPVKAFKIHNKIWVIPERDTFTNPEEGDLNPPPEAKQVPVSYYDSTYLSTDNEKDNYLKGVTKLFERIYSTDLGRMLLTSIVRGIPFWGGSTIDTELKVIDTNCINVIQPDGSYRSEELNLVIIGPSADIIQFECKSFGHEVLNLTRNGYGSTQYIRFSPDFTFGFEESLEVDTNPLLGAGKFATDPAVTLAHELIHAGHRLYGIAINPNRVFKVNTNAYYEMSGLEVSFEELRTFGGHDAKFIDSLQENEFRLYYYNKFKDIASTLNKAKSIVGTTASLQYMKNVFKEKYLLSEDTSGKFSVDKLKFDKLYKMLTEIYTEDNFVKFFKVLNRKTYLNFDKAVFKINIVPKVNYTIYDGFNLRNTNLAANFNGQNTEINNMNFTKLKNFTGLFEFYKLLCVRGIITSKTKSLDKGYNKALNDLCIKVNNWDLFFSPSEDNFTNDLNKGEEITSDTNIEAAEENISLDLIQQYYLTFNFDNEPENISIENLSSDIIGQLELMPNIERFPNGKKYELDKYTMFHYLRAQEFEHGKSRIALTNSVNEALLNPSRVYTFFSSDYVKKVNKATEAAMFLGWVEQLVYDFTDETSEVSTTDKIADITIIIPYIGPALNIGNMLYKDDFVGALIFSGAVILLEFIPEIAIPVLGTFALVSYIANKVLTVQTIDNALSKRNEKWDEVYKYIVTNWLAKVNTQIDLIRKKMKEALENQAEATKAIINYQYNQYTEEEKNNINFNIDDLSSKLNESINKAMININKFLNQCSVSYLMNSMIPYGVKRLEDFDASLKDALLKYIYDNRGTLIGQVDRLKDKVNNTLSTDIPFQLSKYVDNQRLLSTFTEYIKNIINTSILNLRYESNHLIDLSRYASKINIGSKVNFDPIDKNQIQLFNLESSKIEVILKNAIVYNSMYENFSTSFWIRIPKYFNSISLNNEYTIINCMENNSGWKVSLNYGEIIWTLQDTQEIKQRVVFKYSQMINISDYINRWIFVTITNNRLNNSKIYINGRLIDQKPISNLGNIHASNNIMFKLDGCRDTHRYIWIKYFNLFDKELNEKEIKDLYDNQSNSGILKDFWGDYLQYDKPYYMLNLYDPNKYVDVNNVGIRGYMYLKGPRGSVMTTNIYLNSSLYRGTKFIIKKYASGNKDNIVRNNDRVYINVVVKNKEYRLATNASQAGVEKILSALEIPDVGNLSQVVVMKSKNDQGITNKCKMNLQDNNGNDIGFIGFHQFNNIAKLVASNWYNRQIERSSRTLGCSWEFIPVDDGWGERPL

CN1C(C(=O)Nc2ccccn2)=C(O)c2ccccc2S1(=O)=O
inactive: [1] 1.9% | [2] 1.5% | [3] 10%

COc1ccc2cc([C@H](C)C(=O)O)ccc2c1
inactive: [1] 0.3% | [2] -0.1% | [3] -2.6%

CC1(C)c2ccccc2N2CC(=O)N(CC(N)=O)C21C (stereo not drawn)
inactive: [1] 1.5% | [2] -1.4% | [3] -5%

COC(=O)c1cc(OC)c(OC)c(OC)c1[N+](=O)[O-]
inactive: [1] 1.9% | [2] 0.1% | [3] -0.2%

CC(C)N1C(=O)/C(=C\c2nc3ccccc3c(=O)[nH]2)c2ccccc21
inactive: [1] -0.2% | [2] -0.6% | [3] -0.1%

CC1COc2c(N3CCN(C)CC3)c(F)cc3c(=O)c(C(=O)O)cn1c23 (stereo not drawn)
inactive: [1] -0.1% | [2] -0.3% | [3] 3.1%

CC(C)(CO)CNC(=O)CC1C(=O)NCCN1CC(c1ccccc1)c1ccccc1 (stereo not drawn)
inactive: [1] 0.8% | [2] -0.4% | [3] 0.3%

CCOC(=O)C1C(=O)CC(C)(O)C(C(=O)OCC)C1/C=C/c1ccccc1 (stereo not drawn)
inactive: [1] 1.1% | [2] 1% | [3] -1.4%

COc1cc(CNCCc2ccccc2F)ccc1OCC(=O)N1CCCCC1
inactive: [1] 5.4% | [2] -0.1% | [3] 1%

Cc1ccc(S(=O)(=O)NC(=O)NN2CCCCCC2)cc1
inactive: [1] -4.6% | [2] -1.6% | [3] -4.1%

CC1(C)C2CCC1(C)C(OCC[N+](C)(C)CC(=O)OC1CCCCC1)C2 (stereo not drawn)
inactive: [1] -1.7% | [2] -2.1% | [3] -1.9%
